Assay [1] can be described thus: TOX21_p53_BLA_p2_viability: Viability Assessment in the Tox21 HCT-116 p53 Agonism Beta-lactamase Assay, Phase 2 (AID 2283591).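 Further: compound exposure lasted 16 h at 37 °C; actives lower the ATP signal meaning cytotoxicity.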 The procedure, abridged: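 HCT116 p53-bla cells, 4000/well, dosed after 5 h plating (217-fold dilution of DMSO stocks) and incubated 16 h at 37C. Viability taken as cellular ATP by CellTiter-Glo luminescence after 30 min RT; signal loss marks cytotoxicity.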

Assay [2] deals with Cellular tumor antigen p53 (Homo sapiens) (UniProt P04637). Briefly: TOX21_p53_BLA_p2_ratio: Tox21 HCT-116 p53 Agonism Beta-lactamase Assay, Ratio, Phase 2 (AID 2283592). The procedure, abridged: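 Human colon HCT116 cells with an inducible p53 beta-lactamase reporter are exposed to test chemicals for 16 h at 37C. Reporter induction is read as the 460/530 nm emission ratio after CCF4-AM loading, normalized to DMSO.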

Assay [3] is described as follows: TOX21_p53_BLA_p3_viability: Viability Assessment in the Tox21 HCT-116 p53 Agonism Beta-lactamase Assay, Phase 3 (AID 2283593).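 Further: cells exposed to compound for 16 h before reading.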 The method, boiled down:
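HCT116 cells, 4000/well, dosed 5 h after plating by pin transfer (217-fold dilution from DMSO stock) and incubated 16 h at 37C, 5% CO2. Viability read as ATP luminescence with CellTiter-Glo after 30 min at room temperature.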

The target in assay [4] is Cellular tumor antigen p53 (Homo sapiens) (UniProt P04637). The assay can be described thus: TOX21_p53_BLA_p3_ratio: Tox21 HCT-116 p53 Agonism Beta-lactamase Assay, Ratio, Phase 3 (AID 2283596). The method, boiled down:
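HCT116 p53-bla cells (4000/well) given compound in DMSO (217-fold dilution) after 5 h, incubated 16 h at 37C. CCF4-AM substrate 2 h at room temperature; 460/530 nm emission ratio, gain fitted against DMSO.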

Assay [5] can be described thus: TOX21_p53_BLA_p4_viability: Viability Assessment in the Tox21 HCT-116 p53 Agonism Beta-lactamase Assay, Phase 4 (AID 2283597).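 Further: hits lower the luminescence signal meaning cytotoxicity.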 The procedure, abridged: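 Luminescent ATP readout (CellTiter-Glo, 30 min, room temperature) in the same wells as the p53 bla ratio. HCT116 cells were treated for 16 h at 37C with DMSO-dissolved compounds.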
The target in assay [6] is Cellular tumor antigen p53 (Homo sapiens) (UniProt P04637). The assay can be described thus: TOX21_p53_BLA_p5_ratio: Tox21 HCT-116 p53 Agonism Beta-lactamase Assay, Ratio, Phase 5 (AID 2283599). The method, boiled down:
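HCT-116 p53-bla cells (4000/well) plated 5 h, dosed with compound (217-fold DMSO dilution) for 16 h at 37 C; CCF4-AM substrate 2 h at room temperature. Activity is the 460/530 nm emission ratio (405 nm excitation), fitted in gain-of-signal direction versus DMSO.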

Assay [7] in a line: TOX21_p53_BLA_p5_viability: Viability Assessment in the Tox21 HCT-116 p53 Agonism Beta-lactamase Assay, Phase 5 (AID 2283600). The procedure, abridged: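 Seeded cells (4000/well) settle 5 h before compound addition. Plates then incubate 16 h at 37C, receive FRET substrate for 2 h, and finally CellTiter-Glo, with luminescence measured after a 30 min room-temperature incubation.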

For assay [8], the target named is Cellular tumor antigen p53 (Homo sapiens) (UniProt P04637). Briefly: TOX21_p53_BLA_p4_ratio: Tox21 HCT-116 p53 Agonism Beta-lactamase Assay, Ratio, Phase 4 (AID 2283601). The method, boiled down: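 HCT-116 p53 beta-lactamase reporter cells (4000/well) preincubated 5 h, then compound (217-fold dilution of DMSO stock) for 16 h at 37C. CCF4-AM substrate added 2 h at room temperature; 460/530 nm emission ratio fitted upward versus DMSO.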

Assay [9] can be described thus: Tanguay_ZF_120hpf_MORT_legacy: (Legacy) Oregon State University Tanguay Lab 120 Hour Post-fertilization zebrafish Assay for Mortality (AID 2283633).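 On AC50: fitted as increase in binary mortality versus DMSO negative control.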 The procedure, abridged: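 Single dechorionated Tropical 5D embryos were held with test chemical (0.64% DMSO final) from 6 to 120 hpf at 28C under foil. Deaths at 24 or 120 hpf were recorded as binary calls, analysed for increase over DMSO controls.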

The nature of assay [10]: Tanguay_ZF_120hpf_YSE_legacy: (Legacy) Oregon State University Tanguay Lab 120 Hour Post-fertilization zebrafish Assay for Yolk Sac Edema (AID 2283634).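 On AC50: actives raise the incidence of yolk sac edema above the DMSO baseline.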 The procedure, abridged: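 Single dechorionated embryos were held in sealed plates at 28C with test chemical (0.64% DMSO final) from 6 hpf until 120 hpf. Edema of the yolk sac was then recorded as a binary endpoint; non-mortality endpoints were skipped for dead embryos.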

The structures appear in SMILES notation. Several values for one entry are separate records, joined by “and”; a condition that tells them apart may be missing. Identical values can stand only once. Records with an inconclusive call do not appear. A structure can be active in one record and inactive in another. Activity calls are given as the source filed them. How the source made its calls: active means hit-call score of the fitted dose curve at least 0.9, where 1 is the maximum; inconclusive means response in the unintended direction; inactive means score below 0.9.

In general, AC50 refers to the midpoint of the concentration-response curve, whichever way the signal moves.

Sequence of Cellular tumor antigen p53 (Homo sapiens) (P04637 whole entry, looked up): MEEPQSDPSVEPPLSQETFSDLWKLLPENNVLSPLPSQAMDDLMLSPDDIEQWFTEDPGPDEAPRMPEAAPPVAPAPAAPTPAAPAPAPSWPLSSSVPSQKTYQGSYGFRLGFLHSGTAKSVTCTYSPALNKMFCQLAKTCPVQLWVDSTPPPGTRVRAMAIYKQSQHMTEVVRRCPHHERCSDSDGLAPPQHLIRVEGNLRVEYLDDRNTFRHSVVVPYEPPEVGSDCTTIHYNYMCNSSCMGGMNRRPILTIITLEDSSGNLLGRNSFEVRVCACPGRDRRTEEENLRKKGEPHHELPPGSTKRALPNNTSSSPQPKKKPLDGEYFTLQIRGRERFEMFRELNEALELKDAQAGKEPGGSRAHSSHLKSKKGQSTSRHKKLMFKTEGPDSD

Turning to `CCc1cc(SCc2sc(-c3ccc(C(F)(F)F)cc3)nc2CN2CCN(c3ccc(OC)cc3)CC2)ccc1OCC(=O)O`, the AC50 in [1] was 7.48 µM (active); in [2] it was 46.1 µM (active); in assay [3], 17.2 µM (active); in assay [4], 59.9 µM (active); in [5] it was 4.42 µM (active); in [6], 67 µM (active). Moreover, the AC50 in assay [7] was 9.98 µM (active); in [8], 9.5 µM (active). In addition, the result in assay [9] and in assay [10] was inactive.
As for `CCOc1cccc(-n2cc(C(=O)N3CCN(c4cc(C(=O)O)c5ccccc5c4)CC3)nc2-c2ccc(C)cc2)c1`, the AC50 is 10.6 µM (active) in assay [1]; 18 µM (active) in assay [2]; 28.6 µM (active) in [3]; 41.7 µM (active) in assay [4]; 13.3 µM (active) in assay [5]; 58.1 µM (active) in assay [6]. The figures for the AC50 in [7] and in assay [8] were 36.4 µM (active) and 24.1 µM (active), respectively. Also, the compound was called inactive in assay [9] and in assay [10].
In the case of `O=C1OC(=O)C2C3C=CC(C3)C12` (configuration not stated), the result in assay [1], in assay [2], in [3], in assay [4], in [5] and in [6] was inactive. Further, the call in assay [7], in assay [8], in assay [9] and in assay [10] was inactive.
In the case of `CN(C)c1ccc(N=NS(=O)(=O)O)cc1`, the result in assay [1], in assay [2], in assay [3], in [4], in assay [5] and in assay [6] was inactive. The outcome in [7], in assay [8], in assay [9] and in assay [10] was inactive.
Turning to `CC(C)=CCC/C(C)=C/CO`, the compound was classed as inactive in assay [1], in [2], in assay [3], in assay [4], in [5] and in [6]. Besides, the call in assay [7], in assay [8], in [9] and in assay [10] was inactive.
Regarding `COc1ccc2sc(C(=O)Nc3nnn[nH]3)c(OC(C)C)c2c1`, the values for the AC50 in [1], in [3] and in assay [5] were 13.2 µM (active), 17.8 µM (active) and 14.3 µM (active), respectively. Further, the result in assay [2], in assay [4], in [6], in assay [7], in assay [8] and in [9] was inactive. In addition, the outcome in assay [10] was inactive.
Regarding `COC(=O)c1c(Cl)c(Cl)c(C(=O)OC)c(Cl)c1Cl`, the compound was classed as inactive in [1], in assay [2], in assay [3], in [4], in assay [5] and in assay [6]. Moreover, the compound was called inactive in assay [7], in assay [8], in assay [9] and in [10].
For `O=C(CCCCCCCCc1cccnc1)N1CCC(C=C(c2ccccc2)c2ccccc2)CC1`, the concentration at half-maximal activity (AC50) in [1] was 10 µM (active); in [3], 28.2 µM (active); in [4] it was 43.2 µM (active); in [7] it was 13.9 µM (active). Besides, the outcome in assay [2], in assay [5], in assay [6], in [8], in assay [9] and in assay [10] was inactive.
As for `Nc1ccc(Nc2ccccc2)cc1`, the compound was called inactive in [1], in assay [2], in assay [3], in [4], in assay [5] and in [6]. The outcome in assay [7] and in assay [8] was inactive. For the same compound, the half-maximal activity concentration (AC50) in assay [2] was 86 µM (active); in [9], 33.2 µM (active); in [10] it was 27.5 µM (active).
With `O=C(OC[C@H]1O[C@@H](OC(=O)c2cc(O)c(O)c(OC(=O)c3cc(O)c(O)c(O)c3)c2)[C@H](OC(=O)c2cc(O)c(O)c(OC(=O)c3cc(O)c(O)c(O)c3)c2)[C@@H](OC(=O)c2cc(O)c(O)c(OC(=O)c3cc(O)c(O)c(O)c3)c2)[C@@H]1OC(=O)c1cc(O)c(O)c(OC(=O)c2cc(O)c(O)c(O)c2)c1)c1cc(O)c(O)c(OC(=O)c2cc(O)c(O)c(O)c2)c1`, the AC50 in assay [1] was 17.2 µM (active) and 5.28 µM (active); in [2], 12.9 µM (active) and 6.14 µM (active); in assay [3], 6.6 µM (active); in assay [4], 11.2 µM (active) and 5.34 µM (active); in assay [5], 14.1 µM (active) and 3.93 µM (active); in assay [6], 17 µM (active) and 10.6 µM (active). Besides, the AC50 was 6.49 µM (active) in assay [7]; 7.98 µM (active) and 3.2 µM (active) in assay [8]. Moreover, the call in assay [3], in assay [7], in assay [9] and in assay [10] was inactive.
`CCOC(=O)COc1ccc2c(c1)CC(NCC(O)c1cccc(Cl)c1)CC2` (configuration not stated): the AC50 was 67.3 µM (active) in assay [1]; 70.3 µM (active) in assay [2]; 80 µM (active) in [5]; 71.7 µM (active) in assay [8]; 15.6 µM (active) in assay [9]. The outcome in assay [3], in [4], in assay [6], in assay [7] and in assay [10] was inactive.
On to `CC[C@H]1OC(=O)[C@H](C)[C@@H](O[C@H]2C[C@@](C)(OC)[C@@H](O)[C@H](C)O2)[C@H](C)[C@@H](O[C@@H]2O[C@H](C)C[C@H](N(C)C)[C@H]2O)[C@](C)(O)C[C@@H](C)C(=O)[C@H](C)[C@@H](O)[C@]1(C)O`, for which the result in [1], in assay [2], in assay [3], in assay [4], in assay [6] and in assay [7] was inactive. Besides, the result in assay [8] and in assay [9] was inactive.
Consider `CC(=O)OC[C@H]1O[C@@](COC(C)=O)(O[C@H]2O[C@H](COC(C)=O)[C@@H](OC(C)=O)[C@H](OC(C)=O)[C@H]2OC(C)=O)[C@@H](OC(C)=O)[C@@H]1OC(C)=O`, for which the outcome in assay [1], in assay [2], in [3], in assay [4], in assay [5] and in [6] was inactive. The compound was called inactive in assay [9] and in assay [10].
On to `Cc1ccc(S(=O)(=O)O)cc1C`, for which the compound was classed as inactive in [1], in assay [2], in [3], in assay [4], in assay [5] and in assay [6]. Moreover, the outcome in assay [8], in assay [9] and in assay [10] was inactive.
`CCCCC(CC)COC(=O)c1ccc(C(=O)OCC(CC)CCCC)cc1` (configuration not stated): the result in [1], in assay [2], in [3], in [5], in [6] and in assay [7] was inactive. The outcome in assay [8], in assay [9] and in [10] was inactive.
Take `C1N2CN3CN1CN(C2)C3`: the call in assay [1], in assay [2], in assay [3], in [4], in [5] and in assay [7] was inactive. In addition, the outcome in assay [8], in assay [9] and in assay [10] was inactive.
For `CC(C)=CCCC(C)CCO` (configuration not stated), the outcome in assay [1], in assay [2], in assay [3], in assay [5], in assay [6] and in assay [7] was inactive. Besides, the compound was classed as inactive in [9] and in [10].
As for `O=C(O)c1cccc(N(Cc2cccnc2)c2ccc(OC(F)F)c(OC(F)F)c2)c1`, the compound was called inactive in assay [1], in assay [2], in [3], in [4], in assay [5] and in assay [6]. For the same compound, the outcome in [8], in assay [9] and in assay [10] was inactive.
For the compound `CCN(C(=O)c1cc(C)cc(OC[C@H](C)Nc2ccncc2)c1)C(C)C`, the compound was called inactive in [1], in assay [2], in assay [3], in [4], in [5] and in assay [6]. Moreover, the call in [7], in [8], in assay [9] and in assay [10] was inactive.
With `Nc1nc2ncc(CNc3ccc(C(=O)N[C@@H](CCC(=O)O)C(=O)O)cc3)nc2c(=O)[nH]1`, the outcome in assay [1], in assay [2], in assay [3], in [4], in [5] and in assay [6] was inactive. Besides, the outcome in assay [8], in assay [9] and in assay [10] was inactive.

For the origin of these results see PubChem BioAssay (EPA / NIEHS).
